# This is one part of a sample in which hits are shown more often than they occur.
# NS1 function inh: blocks influenza NS1 protein function; Potency, µM (top dose mostly 46.1 µM), without a hit: at the top dose activity, positive = more growth; 270,000 compounds, 0.4% hits; AID 2326; calls by dose curve; note: potency is the fitted concentration of half-maximal effect; actives are rising curves; nearly all actives have a fitted effect of over 50% in size
#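 Growth recovery, yeast-based: influenza A NS1 expressed in S. cerevisiae causes slow growth, and suppressors are detected by OD600. The parent strain without NS1 is used as positive control.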
# Cruzain inh noDet: blocks cruzain activity in detergent-free assay; purified cruzain, Z-FR-AMC fluorescence, no detergent; Potency, µM, inactives show max response, negative = inhibition, actives largely listed as inhibitors; 200,000 compounds, 2.3% hits;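 note: potency is the fitted concentration of half-maximal effect; plate controls were enzyme without inhibitor for no effect and buffer without enzyme for full effect; nearly all actives have a fitted effect of over 40% in size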
# Target sequence (P25779 123-467 limits assumed): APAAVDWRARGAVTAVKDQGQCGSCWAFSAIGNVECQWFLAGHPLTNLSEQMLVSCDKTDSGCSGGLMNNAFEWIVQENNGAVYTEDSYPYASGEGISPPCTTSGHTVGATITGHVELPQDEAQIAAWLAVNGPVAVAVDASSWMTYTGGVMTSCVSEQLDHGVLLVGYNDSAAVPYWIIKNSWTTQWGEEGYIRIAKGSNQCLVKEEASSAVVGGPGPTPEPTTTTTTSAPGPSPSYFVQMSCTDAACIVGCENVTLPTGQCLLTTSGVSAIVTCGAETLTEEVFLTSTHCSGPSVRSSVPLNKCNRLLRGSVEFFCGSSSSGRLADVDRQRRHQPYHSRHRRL
#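 Detergent-free condition (0.00005% Triton X-100) in acetate buffer pH 5.5 with DTT. 1.5 nM enzyme and compound were pre-mixed 15 min, then 2 uM Z-FR-AMC substrate added; reaction progress from fluorescence change between first and third reads (60 s).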
# Cruzain inh Det: inhibitors of Trypanosoma cruzi cruzain with detergent. P25779. AID 1478. Potency, µM, for inactives: max response, negative = inhibition, hits mostly inhibitors. purified cruzain, Z-FR-AMC fluorescence, 0.01% Triton. 200,000 compounds, 0.43% hits;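 note: potency is the fitted concentration of half-maximal effect; plate controls were neutral wells for no effect and buffer without enzyme for full effect; nearly all actives have a fitted effect of over 40% in size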
#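 Read-out: AMC fluorescence (360 nm excitation, 450 nm emission), four reads over 2 min, first-to-third difference used. Conditions: cruzain 1.5 nM, Z-FR-AMC 2 uM, pH 5.5 acetate, 5 mM DTT, 0.01% Triton X-100.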
# Flu NS1 inh: validation of influenza NS1 protein function inhibitors | shares compounds with NS1 function inh | influenza NS1 function cell assay, 15-point titration | activity change, negative = inhibition, % at 32.9 µM | 1,400 tested, under 10 active | AID 492980; calls by dose curve; note: 0% is about no effect
# PR8 titer: influenza virus titer reduction, NS1 project; virus titer (log TCID50), log10 TCID50 at 5 µM; shares compounds with NS1 function inh; MDCK infected influenza A/PR/8/34, virus titer TCID50; hits give low values; 95 compounds, 30% hits; call rule not given here
# Active calls of the source: *; ? = inconclusive; / = no result shown. Unless noted, calls come from the whole dose curve; as a rule, active = well fitted curve in the direction sought with a large enough effect; inconclusive = small, poorly fitted or top-dose-only effect, or another doubt; inactive = no such curve, though single readings can be large; an effect the other way counts as inactive or inconclusive.
SMILES,NS1 function inh,Cruzain inh noDet,Cruzain inh Det,Flu NS1 inh,others
Cc1ccc(Cl)cc1N1CCN(C(=O)c2cn(C)c3ccc(S(=O)(=O)N4CCCC4)cc3c2=O)CC1,/,23%,-5%,/,
Oc1c(C(c2ccc(F)cc2)N2CCCC2)sc2nc(-c3ccco3)nn12 (configuration not stated),/,-10%,-3%,/,
Cc1nc2ccc(NC(=O)N3CCCCC3)cc2nc1C,-3%,-14%,-4%,/,
Cc1ccc2oc(=O)c3cc(C(=O)N4CCN(c5ccccc5)CC4)sc3c2c1,/,-9%,2%,/,
C=C(C)C(=O)/C=C/CCC/C=C/C(=O)OCC,/,2%,-7%,/,
CCOc1ccc(C(=O)NCCc2sc(-c3ccc(F)cc3)nc2C)cc1,/,16%,-12%,/,
CCCCCCCCCCCCC/C=C/[C@@H](O)C(CO)NC(C)=O (some centres not stated),/,6%,-1%,/,
CCOc1ccc(NC(=O)c2oc3ccccc3c2NC(=O)c2cc(C)cc(C)c2)cc1,/,1%,-1%,/,
N#Cc1cccc(NC(=O)CSc2ccccc2)c1,-1%,-16%,3%,/,
CCc1c(C)c(C#N)c2nc3ccccc3n2c1Nc1cccc(C(F)(F)F)c1,/,-4%,-2%,/,
Cc1ccc(C)c2[nH]c(=O)c(CN(Cc3ccc4c(c3)OCO4)Cc3nnnn3Cc3ccco3)cc12,11µM*,-7%,-1%,2,
Cc1cccc(CN(CC(=O)N/N=C/c2cccs2)S(=O)(=O)c2ccc(Cl)cc2)c1,8.9µM*,-3%,2%,-32,
CCN(CC)c1ccc(C2Nc3cccc4cccc(c34)N2)cc1,15%,/,/,/,
C/C(=N\NC(=O)c1ccc(CN(C)S(=O)(=O)c2ccc(C)cc2)cc1)c1ccc(OC(F)F)cc1,22%,4%,-2%,/,
Cn1c(C(=O)NCCN2CCN(Cc3ccccc3)CC2)cc2c(=O)n(C)c3ccccc3c21,16%,/,/,/,
COc1ccc(-n2c(=O)c(-c3ccc(Cl)cc3)nc3cnc(N(C)C)nc32)cc1,/,14%,1%,/,
O=C(N/N=C\c1ccc(Cl)s1)c1ccc(Cn2cccn2)o1,-4%,5%,-6%,/,
COc1ccc2[nH]c(=O)c(CN(Cc3ccco3)Cc3nnnn3Cc3ccccc3)cc2c1,13µM*,5%,4%,12,
Cc1nc(SCC(=O)Nc2ccccc2C(F)(F)F)c(C#N)c(C)c1CC(=O)c1ccc(Br)cc1,4%,-12%,-1%,/,
COc1ccccc1-n1c(SCC(=O)NC2CCS(=O)(=O)C2)nc2cc([N+](=O)[O-])ccc21 (configuration not stated),-4%,?,-2%,/,
Cc1cccc(CNC(=O)Cn2nc(C)n3c(cc4cc(F)ccc43)c2=O)c1,/,-11%,0%,/,
O=C1c2cccnc2-c2ncccc21,1%,-4%,-3%,/,
COc1ccc(C2=C(C)C(=O)N(Cc3ccc(C(=O)NCc4ccc(C)cc4)cc3)S2(=O)=O)cc1,/,-16%,-7%,/,
O=[N+]([O-])c1cccc(/C=N/Nc2nc(N3CCOCC3)nc(N3CCOCC3)n2)c1,4%,-3%,-3%,/,
O=C(Cn1c(NCCO)nc2ccccc21)NCCc1ccc(F)cc1,1µM*,6%,4%,-4,
SMILES,NS1 function inh,Cruzain inh noDet,Cruzain inh Det,Flu NS1 inh,others
C[C@H](NC(=O)c1ccccc1Cl)C(=O)OC(C(=O)Nc1cc(C(F)(F)F)ccc1Cl)c1ccccc1 (some centres not stated),25%,-30%,?,/,
Cc1ccc(Cl)cc1N1CCN(CCNC(=O)Nc2ccccc2Cl)CC1,/,5%,0%,/,
NNC(=O)c1oc2nc(-c3ccccc3)cc(-c3ccccc3)c2c1N,10µM*,/,/,23,
Cc1cccc(OCC(=O)Nc2ccccc2C(=O)OCc2cc(=O)n3ccsc3n2)c1,/,5%,0%,/,
COc1cccc(/C=N/NC(=S)NCCc2ccccc2)c1OC,-5%,/,/,/,
CC(C)C[C@@H](CC(=O)N[C@@H](CCC(=O)O)CC(=O)O)NC(=O)[C@@H]1CNCC[C@H]1NC(=O)C[C@H](CCCN)NC(=O)C[C@H](Cc1c[nH]c2ccccc12)NC(=O)[C@@H]1CNCC[C@H]1N,/,-14%,2%,/,
N#C/C(=C\c1c[nH]c2ccccc12)C(=O)c1ccc(O)c(O)c1,25%,7%,-5%,/,
O=C(CSc1nc2ccccc2[nH]1)N1c2ccccc2Sc2ccccc21,-15%,-3%,-6%,/,
COc1ccc(CNC(=O)C2CCN(c3nnc(-n4cccc4CNc4ccc(C)cc4)s3)CC2)c(OC)c1,/,6%,-5%,/,
COc1ccc(C(=O)Nc2nc3c(s2)CCCC3)cc1S(=O)(=O)N1CCCc2ccccc21,13µM*,?,-6%,-5,
CC(=O)N/C(=C\c1cccc([N+](=O)[O-])c1)C(=O)NC1CCCCC1,11µM*,16%,-1%,5,
COc1ccc(CCNC(=O)CCn2c(=O)c3ccccc3n(CC(=O)Nc3ccccc3F)c2=O)cc1OC,/,-9%,-1%,/,
CCOC(=O)C1=C(C)N=C2SC(C(=O)OC)=CC(=O)N2C1c1ccc(F)cc1 (configuration not stated),?,?,-20%,/,
C[C@@H]1C[C@](C)(C(=O)c2ccco2)C=C1c1ccco1,/,-3%,1%,/,
O=C(NCc1ccco1)c1ccc(Cn2c(=O)c3ccccc3n(Cc3cccc(Cl)c3)c2=O)cc1,11%,?,1%,/,
COC(=O)c1ccc(N2NC(=O)/C(=C/c3cc(OC)c(O)c(OC)c3)C2=O)cc1,3.5µM*,/,/,0,
Cc1cc2nc3c(=O)n(C4CCCCC4)c(=O)[nH]c3nc2cc1N,7.9µM*,8%,-6%,0,
O=C(CSc1ccc(Cl)cc1)Nc1ccc(N2CCN(C(=O)c3ccco3)CC2)cc1,18%,-10%,-1%,/,
Cc1cccc(-c2noc(CN(C(C)C)S(=O)(=O)c3ccc(Br)cc3)n2)c1,/,-25%,-7%,/,
c1ccc(Nc2nc(N3CCCC3)nc(N3CCCC3)n2)cc1,-32%,-15%,-11%,/,
COc1ccc(CNC(=O)CCc2c(C)nc3ncnn3c2C)cc1,5µM*,10%,3%,0,
NCc1nnn(Cc2ccccc2)c1N,-1%,5%,-6%,/,
COc1ccc(-n2c(C)cc(C(=O)COC(=O)Cc3n[nH]c(=O)c4ccccc34)c2C)cc1,17%,?,-6%,/,
O=C(CSc1nnc(-c2cc3ccccc3cc2O)n1Cc1ccco1)c1ccc(F)cc1,8.9µM*,?,-4%,-29,
O=S(=O)(c1ccc(NC(=S)NCCC(c2ccccc2)c2ccccc2)cc1)N1CCOCC1,14µM*,25µM*,-12%,15,
CC1=C(C(=O)O)N2C(=O)C(NC(=O)C(N)c3ccccc3)C2SC1 (configuration not stated),/,4%,0%,/,
Cc1cc(C)n(C(C)CC(=O)NCc2ccc(N(C)C)cc2)n1 (configuration not stated),/,-5%,-1%,/,
CCc1c(C)sc(NC(=O)c2cc(-c3ccc(OC)c(OC)c3)on2)c1C#N,-1%,-8%,-4%,/,
